Assay results reported in ChEMBL document CHEMBL1157539, “Thousands of chemical starting points for antimalarial lead identification” (Nature, 2010).

system: Plasmodium falciparum; experiment: GSK_TCMDC: Inhibition of Plasmodium falciparum Dd2 in whole red blood cells, using parasite LDH activity as an index of growth. Test compounds present at 2uM; assay type: functional

| SMILES | Inhibition [%] |
| --- | --- |
| O=C(NCCCCCN1CCC(c2c[nH]c3ccccc23)CC1)Nc1cccc(Cl)c1 | 0 |
| CC(O)C(=O)O.CCOc1ccc2nc3cc(N)ccc3c(N)c2c1 | 70 |
| COc1ccc2nc(SC(C)C(=O)c3c[nH]c4ccccc34)[nH]c2c1 (stereo unspecified) | 98 |
| CC1(C)CCC(C)(C)c2c1ccc(C1CCN(CCCCNC(=O)c3ccc(-c4ccc(Cl)cc4)cc3)CC1)c2O | 72 |
| CN(C)CCC1CCN(CCS(=O)(=O)c2cccc(Nc3ccc(-c4cccc(F)c4)cn3)c2)CC1 | 59 |
| CN1CCC(C(=O)N(Cc2ccc(-c3ccc(CNCCc4ccc(S(C)(=O)=O)cc4)cn3)cc2)Cc2cccc(F)c2)CC1.O=C(O)C(F)(F)F | 90 |
| COc1ccc(S(=O)(=O)N(c2cc(Br)cc3c2OCC3)S(=O)(=O)c2ccc(OC)c(N3CCN(C)CC3)c2)cc1N1CCN(C)CC1 | 98 |
| O=C(Nc1cccc(CN2CCCN(Cc3ccc(O)cc3)CC2)c1)c1cc2ccccc2s1.O=C(O)C(F)(F)F | 90 |
| Cc1cc(N[C@@H](CC(C)C)C(=O)NCc2cccs2)nc(NCCc2cccs2)n1.O=C(O)C(F)(F)F | 13 |
| COc1ccc(NC(=O)[C@H](CC(C)C)Nc2cc(C)nc(NCc3ccccc3C)n2)cc1.O=C(O)C(F)(F)F | 78 |
| Cc1cccc(C)c1OC(=O)C(C)C(O)C1(Sc2ccccc2)CCN(C)CC1 (stereo unspecified) | 92 |
| Cc1noc(C)c1CN1Cc2ccccc2OC2(CCN(Cc3c[nH]c4cnccc34)CC2)C1.O=C(O)C(F)(F)F | 12 |
| CN(/N=C/C=C/c1ccc(Cl)cc1)c1nc(NCCc2ccc(O)cc2)nc(N2CCNCC2)n1 | 69 |
| COc1cccc(-c2csc(C(=O)NCC3CCN(Cc4ccc(C(C)(C)C)cc4)C3)c2)c1.O=C(O)C(F)(F)F (stereo unspecified) | 10 |
| CCN(CCCN1CCCCC1)c1cc(C)nc(Nc2ccc(C)cc2C(F)(F)F)n1.O=C(O)C(F)(F)F | 35 |
| Cc1oc(-c2ccc(Cl)cc2)cc1C(=O)NCCC1CCN(CCCCCNC(=O)/C=C/c2ccc(Cl)c(Cl)c2)CC1 | 88 |
| O=C(/C=C/c1ccc(Cl)c(Cl)c1)NC1CCC(CN2CCC(c3nc4cc(O)ccc4[nH]3)CC2)CC1 (stereo unspecified) | 84 |
| O=C(O)C(F)(F)F.Oc1ccc(CCNc2nc(NCCOc3cccc4ccccc34)nc(N3CCNCC3)n2)cc1 | 8 |
| O=C(/C=C/c1ccc(Cl)c(Cl)c1)NCCCCCN1CCCN(C(=O)Nc2cccc(Cl)c2)CC1 | 2 |
| Cc1nn(CCOC(=O)NC(NCC2COc3ccccc3O2)C(Cl)(Cl)Cl)cc1[N+](=O)[O-] (stereo unspecified) | 99 |
| CC(C)CNCc1cccc(-c2ccccc2CNC2CCN(Cc3ccccc3)CC2)c1.O=C(O)C(F)(F)F | 39 |
| CS(=O)(=O)c1ccc(CNCc2ccc(-c3cccc(-c4nc5cc(C(F)(F)F)ccc5[nH]4)c3)cc2)cc1.O=C(O)C(F)(F)F | 100 |
| Cc1cccc2nc(-c3ccc(-c4ccc(CN5CCN(c6ccc(C#N)cn6)CC5)cc4)s3)[nH]c12.O=C(O)C(F)(F)F | 44 |
| Cc1ccc(NC(=O)Nc2ccc(Br)cc2)cc1OCCN(C)C | 15 |
| NC(=O)C1CCN(Cc2ccc(-c3cccc(-c4nc5cc(F)ccc5[nH]4)c3)cc2)CC1.O=C(O)C(F)(F)F | 3 |
| O=C(/C=C/c1ccc(Cl)c(Cl)c1)N1CCC(NCc2ccc3[nH]ccc3c2)CC1 | 1 |
